# Rows were chosen to be rich in hits. Some 11% of all compounds tested hit in one or more screens of this group.
# PLK1 PBD block: PLK1 (human) polo-box domain binding inhibition. P53350. Plk1 PBD binding of FITC phosphopeptide, fluorescence polarization. Potency, µM, without a hit: max response, negative = inhibition, usual class: inhibitors. hit rate 2.8% among 360,000; further: series mostly up to about 57 µM; on the % scale 0 is the no-effect control and ±100 the full control effect; nearly all actives have a fitted effect of over 65% in size
# JMJD2A Tudor inh: JMJD2A Tudor domain (human) inhibition; AlphaScreen JMJD2A-Tudor / H3K4me3 peptide binding; Potency, µM (series often up to 114 µM), without a hit: at the top dose activity change, negative = inhibition, most hits filed as inhibitors; hit rate 4.4% among 390,000; AID 504339; further: on the % scale 0 is the no-effect control and ±100 the full control effect; nearly all actives have a fitted effect of over 50% in size
# G9a block: blocks human histone lysine methyltransferase G9a; Q96KQ7; G9a H3K9 monomethylation, AlphaScreen, 2 h; Potency, µM (doses to about 102 µM), inactives show top-dose activity, negative = inhibition, usual class: inhibitors; hit rate 8.8% among 350,000; AID 504332; further: on the % scale 0 is the no-effect control and ±100 the full control effect; nearly all actives have a fitted effect of over 75% in size
#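 Enzyme 20 nM + cpd, 15 min RT; add b-H3K9 pep 500 nM / SAM 20 uM; 2 h RT; anti-H3K9me1 Ab 0.5 ug/mL + SA donor / anti-rabbit acceptor beads 20 ug/mL each, 10 min; AlphaScreen read.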
# HP1b binding inh: inhibitors of HP1-beta chromodomain binding to methylated histone tails; P83916; AlphaScreen HP1-beta / biotin-H3K9me3 peptide binding; Potency, µM (top dose mostly 114 µM), without a hit: top-dose activity change, negative = inhibition, most hits filed as inhibitors; hit rate 0.56% among 390,000; AID 540317; further: nearly all actives have a fitted effect of over 70% in size
# Target sequence (P83916 whole entry, looked up): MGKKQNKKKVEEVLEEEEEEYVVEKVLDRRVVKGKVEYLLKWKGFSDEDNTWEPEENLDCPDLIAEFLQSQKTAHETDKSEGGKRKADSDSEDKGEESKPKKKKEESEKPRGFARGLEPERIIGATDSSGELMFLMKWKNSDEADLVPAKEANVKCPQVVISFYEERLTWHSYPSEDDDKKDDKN
#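 AlphaScreen: HP1-beta (50 nM) preformed 30 min with biotin-H3(1-18)K9me3 peptide (50 nM) in PBS pH 7.4, 0.01% Tween-20. Compound added for 30 min at RT, then streptavidin donor/nickel chelate acceptor beads (10 ug/mL) for 30 min.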
# BAZ2B inh: BAZ2B (human) inhibition. Q9UIF8. AlphaScreen BAZ2B-H3K14Ac peptide displacement. Potency, µM (top dose mostly 114 µM), inactives show at the highest dose activity change, negative = inhibition, most hits filed as inhibitors. hit rate 4.4% among 360,000. AID 504333; further: on the % scale 0 is the no-effect control and ±100 the full control effect; nearly all actives have a fitted effect of over 60% in size
#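 Complex of BAZ2B and biotin-H3K14Ac (50 nM apiece) forms over 30 min at RT, then faces library compounds up to 110 uM for another 30 min; AlphaScreen beads added, 20 min dark incubation, luminescence read.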
# VDR inh: blocks the human vitamin D receptor; AID 504847; hit rate 0.93% among 400,000; VDR-SRC2-3 peptide fluorescence polarization, 2 h; Potency, µM, inactives show max response, negative = inhibition, most hits filed as inhibitors; P11473; further: on the % scale 0 is the no-effect control and ±100 the full control effect
# Target sequence (P11473 whole entry, looked up): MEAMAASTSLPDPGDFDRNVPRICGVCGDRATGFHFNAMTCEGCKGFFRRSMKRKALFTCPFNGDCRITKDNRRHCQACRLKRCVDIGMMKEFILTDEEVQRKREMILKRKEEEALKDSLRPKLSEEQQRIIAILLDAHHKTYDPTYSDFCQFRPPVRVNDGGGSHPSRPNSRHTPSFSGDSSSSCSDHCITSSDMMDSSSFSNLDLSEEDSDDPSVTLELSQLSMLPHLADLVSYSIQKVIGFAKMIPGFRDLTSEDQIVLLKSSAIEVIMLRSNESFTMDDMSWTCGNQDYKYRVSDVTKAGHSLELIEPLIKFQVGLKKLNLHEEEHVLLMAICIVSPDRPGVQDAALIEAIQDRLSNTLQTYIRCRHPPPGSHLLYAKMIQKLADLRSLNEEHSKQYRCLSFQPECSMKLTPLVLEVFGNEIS
#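 Compounds are added to VDR with labelled SRC2-3 coactivator peptide and held 2 h at room temperature. Inhibition of the VDR–peptide interaction is then read as a change in fluorescence polarization.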
# * marks the source's active call; other numbers are inactive results; ? = inconclusive; . = no result given; [ ] = dose if it differs, or a comment. The call rests on the fitted dose curve; in most records, active means well fitted curve in the direction sought with a large enough effect; inconclusive means small, poorly fitted or top-dose-only effect, or another doubt; inactive means no such curve, though single readings can be large; an effect the other way counts as inactive or inconclusive. Potency means the concentration at half of the fitted maximal effect.
SMILES,PLK1 PBD block,JMJD2A Tudor inh,G9a block,HP1b binding inh,BAZ2B inh,VDR inh
CCCNC(=O)Cn1c(=O)cc(C)c2c(C)nn(-c3cccc(F)c3)c21,.,-15%,-7%[59 µM],15%,0%,-2%
CCOC(=O)C1CCN(C(=O)c2cc3cc(F)ccc3[nH]2)CC1,-2%,-20%,24%,20%,-14%,-16%
CCOC(=O)NC1C=CS(=O)(=O)C1 (stereo not drawn),-4%,-9%,50µM*,21%,-3%,20%
O=[N+]([O-])c1ccc(O)c(/C=N/n2cnnc2)c1,-13%,-27%,45µM*,14%,2%,-12%
Nc1ccc(CSc2ccc(Cl)cc2)c(Cl)c1,-21%,29%,.,129%,.,8%
Cc1ccc(C)c(S(=O)(=O)N2CCN(C(=O)C3CCN(c4ncnc5sc(C)c(C)c45)CC3)CC2)c1,-4%,-16%,?,12%,14%,5%
Oc1ccc(NCc2cccc(OCc3ccccc3)c2)cc1,-6%,50µM*,13µM*,?,-29%,?
O=C(O)c1ccc(-n2c(-c3cc(C4CC4)[nH]n3)n[nH]c2=S)cc1,-2%,20µM*,18µM*,44%,-10%,-8%
CC[C@@H](C)[C@H](NS(=O)(=O)c1cccc2ccccc12)C(=O)N[C@H](C=O)Cc1c[nH]c2ccccc12,.,.,0%[59 µM],.,.,32µM*
COc1cc([N+](=O)[O-])ccc1N=Nc1c(N)[nH]n(-c2ccccc2)c1=O,30µM*,-23%[11.4 µM],50µM*,-26%,?,-19%
O=C(Nc1ccccc1)c1ccc(COc2ccccc2)cc1,30µM*,-25%,.,-10%,-5%,?
O=C(C[n+]1ccc(C(=O)NCc2ccccc2)cc1)c1ccc(OC(F)F)cc1,-7%,-10%,?,32%,16%,-3%
CSc1nc(C)cc(C)c1C#N,2%,16%,57%,55%,-19%,-1%
Cc1nc2ccc(S(=O)(=O)N(C)CC(=O)NCc3ccc(N(C)C)cc3)cc2s1,-28%,?,50µM*,-25%,?,-17%
COc1cccc([C@@H]2Nc3ccc(C(=O)O)cc3[C@@H]3C=CC[C@@H]32)c1OC,.,-4%,?,27%,-4%,6%
Cc1ccc(C)c(SCC(=O)Nc2cccc(S(=O)(=O)NC3=NCCCCC3)c2)c1,-23%,-28%,16%[59 µM],18%,-6%,-10%
CCc1ccc(NC(=O)c2cnn3c(C)cc(C)nc23)cc1,.,-9%,.,.,.,.
Cc1ccc(CNC(=O)CSc2nc3ccsc3c(=O)n2Cc2ccc(C(=O)O)cc2)cc1,-13%,-8%,?,39%,.,-26%
CC1(C)Cc2noc(N)c2C(C)(C)N1O,-1%,32µM*,?,17%,-7%,11%
Cc1ccc2c(c1)N(C(=O)Nc1cccc3c1CCCC3)CCO2,.,-15%,-16%[59 µM],34%,0%,16%
Cc1ccc(-c2nn(-c3ccccc3)cc2/C=N/n2c(-c3ccncc3)n[nH]c2=S)cc1,-6%,?,?,17%,-3%,0%
C=CCNc1nnc(SC2CC(=O)N(c3ccc(OCCC)cc3)C2=O)s1 (stereo not drawn),21µM*,35µM*,8.9µM*,-24%,-4%,-6%
O=C(COC(=O)C1COc2ccccc2O1)Nc1ccc(Cl)cc1 (stereo not drawn),3%,1%,5%[59 µM],58%,1%,15%
O=C(CBr)Nc1c2c(nn1-c1ccccc1)CSC2,?,-27%,22µM*,34%[57 µM],-15%[57.1 µM],-23%
Cc1ccc(CNC(=O)c2ccc(Cn3cc(-c4ccc(C)cc4)nc3-c3ccncc3)cc2)cc1,-5%,?,-24%,?,?,-9%
SMILES,PLK1 PBD block,JMJD2A Tudor inh,G9a block,HP1b binding inh,BAZ2B inh,VDR inh
Cc1ccc(-c2c[n+](Cc3ccc(Cl)cc3)c3n2CCC3)cc1,-5%,-10%,-23%,-3%,-26%,-5%
Cc1ccc(S(=O)(=O)N(C)C)cc1NC(=O)c1cncc(Br)c1,-14%,-6%,18%[59 µM],12%,3%,-8%
COCCn1c2nc(=O)n(-c3ccccc3)c(=O)c-2nc2ccccc21,3.8µM*,.,.,.,.,.
Cc1ccc(NC(=O)C2CCCN(C(=O)c3cnn(-c4ccc(F)cc4)c3-n3cccc3)C2)c(Cl)c1 (stereo not drawn),.,-12%,-1%[59 µM],32%,-13%,3%
Cc1c(C)n(CCN(C)C)c2ccc(C(=O)OCCN(C)C)cc12,2%,-7%,14µM*,9%,-26%,11%
CC(=O)c1cc(C(=O)Nc2cc(C)cc(C)c2)c2ccccn12,.,-6%,-29%[59 µM],23%,-1%,-7%
CC(Oc1cc2oc(=O)c3c(c2cc1Cl)CCCC3)C(=O)NCCN1CCOCC1 (stereo not drawn),24µM*,?,22%,8%,-11%,?
CC1CC(=O)N(c2ccc(N(C)Cc3ccccc3)c([N+](=O)[O-])c2)C1=O (stereo not drawn),-1%,-10%,-48%,8%,11µM*,-9%
Cc1ccc(-c2c(C(=O)NCc3ccc(F)cc3)oc(=O)c3ccccc23)cc1,-21%,-4%,6%[59 µM],38%,1%,-4%
Cc1ccc(C)c(N2CCN(c3ncnc4c3cnn4-c3ccccc3)CC2)c1,27µM*,?,?,13%,-5%,?
O=C(/C=C\c1ccc(-c2cccc([N+](=O)[O-])c2)o1)N1CCOCC1,-6%,-31%,32µM*,3%,?,-23%
Fc1cccc(CCN2CCNC[C@@H]2CC2CCCCC2)c1,1%,-28%,0%[0.501 µM],18%,?,-8%
Cc1cc(=O)n(Cc2ccccc2)c(O)c1C#N,-27%,-22%,6%[0.501 µM],2%,?,-11%
O=C(Nc1ccccc1OC(F)F)c1ccc(S(=O)(=O)N2CCCC2)cc1,1%,5%,18%[59 µM],18%,-5%,10%
O=C(c1ccc(NC(=S)NCc2ccc(Cl)cc2)cc1)N1CCCCC1,-1%,-7%,-5%,39%,-5%,-5%
Cc1ccc(C2(c3ccccc3)NC(=O)N(CC(=O)N3CC(=O)Nc4ccccc43)C2=O)cc1C (stereo not drawn),0%,?,19%[12.7 µM],8%,-8%,-2%
Oc1ccc(/C=N/n2c(C3CCCCC3)n[nH]c2=S)c(O)c1,?,14µM*,1.6µM*,-10%,-33%,-18%
